The results in this text go back to PubChem BioAssay (NCI).

Structures are written as SMILES. This is part of a sample that, as a whole, favours compounds with a hit. Of some 83,000 tested, about 20% had one in any assay.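 The test compound was applied at a single concentration to cells in 96-well plates for 48 hours, and percent growth was recorded.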 A number with no mark means an inactive call. Active and inactive are the calls of the source. Rule for the calls: active = growth percent below 10; inactive = the rest.

Some test systems named below: NCI-H23 lung; NCI-H226 lung; NCI-H322M lung; HOP-62 NSCLC; NCI-H460 lung; HOP-92 NSCLC; NCI-H522 lung; A549/ATCC NSCLC; 786-0 renal; COLO 205 colon; DU-145 prostate; K-562 leukemia; MALME-3M melanoma; MDA-MB-231 breast; RXF 393 renal; SF-268 CNS; SF-295 CNS; SF-539 CNS; UACC-257 melanoma; M14 melanoma.
Common to all, as to assay: NCI-60 one-dose screen, 48 h (100 = growth as untreated, 0 = no growth, -100 = all killed)
What all share (details): 10 µM unless noted

With `CC(=O)c1ccc(-n2cc(CN3CCN(c4cc5c(cc4F)c(=O)c(C(=O)O)cn5C4CC4)CC3)nn2)cc1`, the growth in the assay with NCI-H23 lung was 83.5%; in the assay with NCI-H226 lung, 69.6%; in the assay with NCI-H322M lung, 89.2%; in the assay with HOP-62 NSCLC, 78.7%; in the assay on NCI-H460 lung, 91.2%; with HOP-92 NSCLC, 79.9%. Further, the growth is 89.2% with NCI-H522 lung; 89.8% in the assay with A549/ATCC NSCLC; 87.9% with 786-0 renal; 110% in the assay with COLO 205 colon; 104% in the assay on DU-145 prostate; 101% in the assay on K-562 leukemia. Besides, the growth in the assay with MALME-3M melanoma is 94.9%; with MDA-MB-231 breast, 97.1%; with RXF 393 renal it was 72%; in the assay on SF-268 CNS it was 85.3%; in the assay on SF-295 CNS it was 95.9%; in the assay on SF-539 CNS, 92.6%. Moreover, the growth in the assay with UACC-257 melanoma is 96.7%; in the assay with M14 melanoma it was 90.1%.
As to `CCN(CCNc1ccc(C)c2sc3cc(Cl)ccc3c(=O)c12)CC(C)(C)O`, the growth in the assay on NCI-H23 lung is 82.3%; in the assay on NCI-H226 lung it was 87.6%; with NCI-H322M lung, 74%; in the assay on HOP-62 NSCLC it was 45.3%; in the assay with NCI-H460 lung, 44.4%; in the assay on HOP-92 NSCLC, 48.3%. Also, the growth in the assay on NCI-H522 lung was 76.7%; with A549/ATCC NSCLC, 50.9%; in the assay on 786-0 renal, 47.6%; with COLO 205 colon, 21.4%; with DU-145 prostate, 86.8%; in the assay on K-562 leukemia, 29.7%. Further, the growth in the assay with MALME-3M melanoma is 67.5%; in the assay on MDA-MB-231 breast, 32%; with RXF 393 renal, -18.5% (active); in the assay on SF-268 CNS, 79.8%; in the assay on SF-295 CNS, 88%; in the assay on SF-539 CNS, 65.8%. For the same compound, the figures for the growth in the assay with UACC-257 melanoma and in the assay on M14 melanoma were -8.78% (active) and -65.9% (active), respectively.
Take `CCOC(=O)C/C(=N\Nc1cc(=O)[nH]c2ccc(C)cc12)C(=O)OCC`: the growth in the assay on NCI-H23 lung was 103%; with NCI-H226 lung it was 93.3%; in the assay on NCI-H322M lung, 98%; in the assay on HOP-62 NSCLC it was 107%; in the assay on NCI-H460 lung, 104%; with HOP-92 NSCLC, 79.8%. For the same compound, the growth is 99.4% in the assay on NCI-H522 lung; 107% in the assay with A549/ATCC NSCLC; 109% in the assay with 786-0 renal; 124% in the assay with COLO 205 colon; 108% in the assay on DU-145 prostate; 89.4% in the assay on K-562 leukemia. Moreover, the growth in the assay on MALME-3M melanoma was 98%; in the assay with MDA-MB-231 breast, 96.3%; in the assay with RXF 393 renal, 108%; with SF-268 CNS it was 99.5%; with SF-295 CNS it was 105%; with SF-539 CNS, 103%. For the same compound, the growth is 105% with UACC-257 melanoma and 106% in the assay with M14 melanoma.
`N#Cc1c(-c2ccccc2)cc(-c2ccccc2)n(CCCCC(=O)NO)c1=O`: the growth was 25.8% in the assay with NCI-H23 lung; 9.98% (active) in the assay with NCI-H226 lung; 92.2% with NCI-H322M lung; 21.1% with HOP-62 NSCLC; 73% in the assay with NCI-H460 lung; 15.7% with HOP-92 NSCLC. Besides, the growth with NCI-H522 lung was 19.3%; with A549/ATCC NSCLC, 41.7%; with 786-0 renal it was 7% (active); in the assay on COLO 205 colon, 43.3%; in the assay with DU-145 prostate it was 20.2%; in the assay with K-562 leukemia, 6.77% (active). For the same compound, the growth with MALME-3M melanoma was 11.5%; in the assay with MDA-MB-231 breast, 25.6%; in the assay with RXF 393 renal, -16.5% (active); in the assay with SF-268 CNS it was 43%; in the assay on SF-295 CNS, 1.64% (active); in the assay with SF-539 CNS, 24.3%. The growth in the assay on UACC-257 melanoma was 35.8%; in the assay on M14 melanoma, 19.1%.
As for `Fc1cccc(CNc2c3ccccc3nc3ccccc23)c1`, the growth is 33.9% with NCI-H23 lung; 50.6% with NCI-H226 lung; 40.2% in the assay on NCI-H322M lung; 47.9% in the assay on HOP-62 NSCLC; 12.7% with NCI-H460 lung; -4.06% (active) in the assay on HOP-92 NSCLC. In addition, the growth was 37.8% in the assay on NCI-H522 lung; 29.3% with A549/ATCC NSCLC; 36.4% in the assay with 786-0 renal; 17.3% with COLO 205 colon; 41.7% with DU-145 prostate; 15.7% in the assay with K-562 leukemia. Moreover, the growth in the assay on MALME-3M melanoma was 50.5%; with MDA-MB-231 breast, 30.6%; in the assay on RXF 393 renal it was 32.8%; in the assay with SF-268 CNS it was 62.1%; in the assay on SF-295 CNS it was 25.2%; in the assay with SF-539 CNS, 26.9%. The growth in the assay with UACC-257 melanoma is 58.1%; in the assay with M14 melanoma, 38.8%.
For the compound `CC(=O)c1sc(-c2ccc(F)cc2)cc1O`, the growth with NCI-H23 lung was 96.4%; in the assay on NCI-H226 lung, 103%; with NCI-H322M lung, 98.3%; in the assay on HOP-62 NSCLC it was 111%; in the assay with NCI-H460 lung, 108%; with HOP-92 NSCLC, 102%. The growth was 99.2% with NCI-H522 lung; 97.2% with A549/ATCC NSCLC; 96.7% with 786-0 renal; 116% with COLO 205 colon; 97.7% in the assay with DU-145 prostate; 88.5% in the assay with K-562 leukemia. The growth is 99% in the assay on MALME-3M melanoma; 127% in the assay on MDA-MB-231 breast; 111% in the assay on RXF 393 renal; 97.2% with SF-268 CNS; 105% in the assay with SF-295 CNS; 114% in the assay with SF-539 CNS. Also, the growth with UACC-257 melanoma was 100%; with M14 melanoma, 95.1%.
Take `CCOC(=O)c1[nH]cc2c1CCc1sc(Nc3ccccn3)nc1-2`: the growth in the assay with NCI-H23 lung is 66.7%; in the assay with NCI-H226 lung it was 57.2%; in the assay with NCI-H322M lung, 96%; with HOP-62 NSCLC, 92.3%; in the assay on NCI-H460 lung it was 85.9%; in the assay with HOP-92 NSCLC it was 56.3%. Further, the growth was 66.2% in the assay with NCI-H522 lung; 70.2% with A549/ATCC NSCLC; 98.7% with 786-0 renal; 93.7% with COLO 205 colon; 74.4% in the assay with DU-145 prostate; 59.5% with K-562 leukemia. Besides, the growth in the assay on MALME-3M melanoma is 108%; with MDA-MB-231 breast, 82.3%; in the assay on RXF 393 renal it was 86.2%; with SF-268 CNS, 89.4%; in the assay on SF-295 CNS, 86.5%; with SF-539 CNS, 101%. In addition, the growth in the assay with UACC-257 melanoma was 73.8%; in the assay on M14 melanoma, 86.3%.
Regarding `COC12C=C/C(=C(/C(=O)OCc3cncnc3)C(=O)CCCCCCCCC3(OC)C=C/C(=C(/C(=O)OCc4cncnc4)C(=O)CCCCCCCC1)O3)O2`, the growth was -49.9% (active) in the assay on NCI-H23 lung; -78% (active) in the assay on NCI-H226 lung; -66% (active) in the assay on NCI-H322M lung; 9.7% (active) with HOP-62 NSCLC; -20.5% (active) with NCI-H460 lung; -59.7% (active) with HOP-92 NSCLC. Besides, the growth in the assay on NCI-H522 lung is -33.8% (active); in the assay with A549/ATCC NSCLC, -7.89% (active); with 786-0 renal, -70.7% (active); in the assay with COLO 205 colon, -30.5% (active); with DU-145 prostate it was -42.7% (active); in the assay with K-562 leukemia, -16.8% (active). The growth was -70.8% (active) in the assay on MALME-3M melanoma; 5.88% (active) in the assay with MDA-MB-231 breast; -74.2% (active) with RXF 393 renal; -10.6% (active) with SF-268 CNS; -13.8% (active) in the assay with SF-295 CNS; -27% (active) in the assay with SF-539 CNS. The growth in the assay on UACC-257 melanoma is -12.7% (active); with M14 melanoma it was -12.3% (active).
